The nature of experiment [1]: qHTS profiling for inhibitors of Plasmodium falciparum proliferation (AID 504749).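 Also: 0% = DMSO vehicle and full inhibition = artemisinin control; nearly all actives have a fitted effect of over 60% in size.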 To be noted: P. falciparum in erythrocytes, SYBR Green DNA, 72 h. The procedure, abridged: (§1)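 Fluorescence of SYBR Green-bound parasite DNA, read at 485/535 nm, served as the growth measure. Infected erythrocytes were cultured with compound 72 h; artemisinin (0.29 uM) and DMSO wells defined the normalization range.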

A further experiment relates to 3D7. The experiment is described as above. To be noted: P. falciparum in erythrocytes, SYBR Green DNA, 72 h; series mostly up to 28.7 µM. The essentials: as §1
The test system of the next experiment is 7G8. The experiment is described as above. To be noted: P. falciparum in erythrocytes, SYBR Green DNA, 72 h; series mostly up to 28.7 µM. The procedure, abridged: as §1
Another experiment relates to AA1029. The experiment is described as above. To be noted: P. falciparum in erythrocytes, SYBR Green DNA, 72 h; series mostly up to 28.7 µM. The procedure, abridged:
as §1

A further experiment deals with AS120. Described as above. As to conditions: P. falciparum in erythrocytes, SYBR Green DNA, 72 h; series mostly up to 28.7 µM. The essentials: as §1
A further experiment concerns ATS189. The description is as above. To be noted: P. falciparum in erythrocytes, SYBR Green DNA, 72 h; series mostly up to 28.7 µM. The essentials:
as §1

The next experiment deals with ATS95. The experiment is described as above. To be noted: P. falciparum in erythrocytes, SYBR Green DNA, 72 h; series mostly up to 28.7 µM. The essentials:
as §1

The subject of a further experiment is C2A. The description is as above. As to conditions: P. falciparum in erythrocytes, SYBR Green DNA, 72 h; series mostly up to 28.7 µM. The essentials: as §1
A further experiment concerns CP185. The experiment is described as above. To be noted: P. falciparum in erythrocytes, SYBR Green DNA, 72 h; series mostly up to 28.7 µM. The essentials:
as §1

Another experiment relates to CP191. The description is as above. To be noted: P. falciparum in erythrocytes, SYBR Green DNA, 72 h; series mostly up to 28.7 µM. The essentials:
as §1

The next experiment relates to CP192. Described as above. As to conditions: P. falciparum in erythrocytes, SYBR Green DNA, 72 h; series mostly up to 28.7 µM. The procedure, abridged: as §1
Another experiment relates to CP194. The experiment is described as above. As to conditions: P. falciparum in erythrocytes, SYBR Green DNA, 72 h; series mostly up to 28.7 µM. The essentials: as §1
A further experiment concerns CP201. The experiment is described as above. To be noted: P. falciparum in erythrocytes, SYBR Green DNA, 72 h; series mostly up to 28.7 µM. The procedure, abridged:
as §1

A further experiment concerns CP203. The experiment is described as above. As to conditions: P. falciparum in erythrocytes, SYBR Green DNA, 72 h; series mostly up to 28.7 µM. The essentials: as §1
For the next experiment, the system named is CP211. The experiment is described as above. To be noted: P. falciparum in erythrocytes, SYBR Green DNA, 72 h; series mostly up to 28.7 µM. The procedure, abridged: as §1
The next experiment relates to CP215. The description is as above. As to conditions: P. falciparum in erythrocytes, SYBR Green DNA, 72 h; series mostly up to 28.7 µM. The essentials:
as §1

Experiment [2] in a line: qHTS drug screen for cell cycle checkpoint inhibitors in PARPi-resistant BRCA-mutant ovarian cancer cell lines. (AID 1963452; calls by dose curve). As to conditions: PEO1/OlaR viability, CellTiter-Glo luminescence, 96 h, stronger effect = lower value. The procedure, abridged:
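PEO1, PEO4 and PEO1/OlaR ovarian cancer cells, 600 per well, exposed 96 h at 37C to a dilution series. Viability read by CellTiter-Glo luminescence, normalized to DMSO and empty wells; activity summarized as Z-AUC.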

For experiment [3], the target named is Nuclear receptor subfamily 1 group I member 2 (Homo sapiens) (UniProt O75469). Briefly: Dual reporter qHTS for agonist of Pregnane X Receptor (hPXR) against the NCATS DSHEA and TCM libraries: Luminescence readout (AID 1920059). Also: 0% is about no effect. To be noted: hPXR dual reporter cells, luciferase luminescence agonist; series mostly up to 40 µM. The procedure, abridged: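 hPXR-LucHepG2 cells in phenol red-free DMEM with 5% charcoal-stripped FBS, 2000 cells/well, attached 5 h, then exposed 24 h at 37C to compounds; rifampicin as positive agonist control (2.8 nM–92 uM). Luciferase luminescence read.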

The target is the same in experiment [4]. As to the kind of experiment: Dual reporter qHTS for antagonist of Pregnane X Receptor (hPXR) against the NCATS DSHEA and TCM libraries: Luminescence Readout (AID 1920060). Also: 0% is about no effect. As to conditions: hPXR dual reporter cells, luciferase luminescence, antagonist mode; series mostly up to 40 µM. The procedure, abridged: (§2)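 Rifampicin-stimulated (2 uM final) hPXR-luciferase HepG2 cells were treated for 24 h with DSNP/TCM substances. Viability came from CellTiter-Fluor fluorescence, reporter activity from ONE-Glo luminescence.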

Experiment [5] can be described thus: Dual reporter qHTS for antagonist of Pregnane X Receptor (hPXR) against the NCATS DSHEA and TCM libraries: Fluorescence Readout (AID 1920061). Also: 0% is about no effect. As to conditions: PXR dual reporter cells, antagonist mode; series mostly up to 40 µM. The procedure, abridged: as §2
A general note: qHTS replaces the single test concentration by a dilution series.

The mark [6] stands for this setting: at 28.7 µM (top of the series), parasite line A.
Setting [7] is: at 28.7 µM (top of the series), parasite line B.

Results filed as inconclusive are left out. Activity calls are given as the source filed them. Unless noted, calls follow the shape of the dose curve; as a rule, active = well fitted curve in the direction sought with a large enough effect; inconclusive = small, poorly fitted or top-dose-only effect, or another doubt; inactive = no such curve, though single readings can be large; an effect the other way counts as inactive or inconclusive.

Chain of Nuclear receptor subfamily 1 group I member 2 (Homo sapiens) (O75469 whole entry, looked up): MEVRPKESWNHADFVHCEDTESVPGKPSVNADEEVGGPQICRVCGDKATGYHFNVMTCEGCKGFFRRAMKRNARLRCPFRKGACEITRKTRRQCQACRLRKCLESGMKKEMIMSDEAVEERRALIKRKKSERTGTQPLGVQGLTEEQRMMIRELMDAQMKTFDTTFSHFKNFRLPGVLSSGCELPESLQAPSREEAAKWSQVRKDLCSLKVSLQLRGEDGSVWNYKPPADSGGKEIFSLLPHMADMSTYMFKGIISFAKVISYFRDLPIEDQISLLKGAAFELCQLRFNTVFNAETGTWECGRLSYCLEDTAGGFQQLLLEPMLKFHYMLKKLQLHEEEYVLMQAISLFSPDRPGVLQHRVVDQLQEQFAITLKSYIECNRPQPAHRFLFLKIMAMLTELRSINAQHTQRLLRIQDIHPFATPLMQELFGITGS

`c1ccc2[nH]ccc2c1`: the activity, negative = inhibition was 15.1% (inactive) in experiment [1] (setting [6]) and 19.4% (inactive) in [1] (setting [7]). For the same molecule, the Potency entry in the experiment with 3D7, with 7G8, in the experiment on AA1029, in the experiment with AS120, in the experiment on ATS189 and in the experiment with ATS95 was “inactive” in each case. Moreover, the Potency entry in the experiment with C2A, with CP185, with CP203 and in the experiment with CP215 was “inactive” each time. Moreover, the molecule was classed as inactive with CP191, in the experiment on CP192, with CP194, with CP201 and in the experiment with CP211.

On to `OC[C@@H](O)[C@@H](O)[C@H](O)[C@H](O)CO`, for which the Z-AUC in experiment [2] is -0.605 (inactive); in experiment [2] (measured here: PEO1 parental Z-AUC), -0.476; in experiment [2] (measured here: PEO4 Z-AUC), -0.786. The results for the activity, negative = inhibition in [1] (setting [6]) and in [1] (setting [7]) were 7.85% (inactive) and 7.16% (inactive), respectively. Besides, the Potency entry with 3D7, in the experiment on 7G8, in the experiment with AA1029, with AS120, with ATS189 and with ATS95 was “inactive” throughout. For the same molecule, the Potency result in the experiment with C2A, in the experiment on CP185, with CP203 and in the experiment on CP215 was “inactive” in each case. Also, the call in the experiment on CP191, in the experiment with CP192, in the experiment on CP194, with CP201 and in the experiment with CP211 was inactive.

With `Cc1ccc(C(C)C)c(O)c1`, the result (in [3]; in [4]; in experiment [5]; in the experiment on CP191; in the experiment with CP192; with CP194) was inactive. Further, the call in the experiment on CP201 and in the experiment with CP211 was inactive. Besides, the activity, negative = inhibition is 4.16% (inactive) in [1] (setting [6]) and -10.5% (inactive) in [1] (setting [7]). Besides, the Potency result with 3D7, in the experiment with 7G8, in the experiment on AA1029, in the experiment on AS120, with ATS189 and with ATS95 was “inactive” each time. In addition, the Potency entry in the experiment with C2A, with CP185, with CP203 and with CP215 was “inactive” throughout.

In the case of `O=C(CCBr)N1CCN(C(=O)CCBr)CC1`, the results for the activity, negative = inhibition in experiment [1] (setting [6]) and in experiment [1] (setting [7]) were 10% (inactive) and -0.0848% (inactive), respectively. Further, the Potency entry with 3D7, in the experiment with 7G8, in the experiment with AA1029, with AS120, with ATS189 and with ATS95 was “inactive” throughout. In addition, the Potency entry in the experiment on C2A, in the experiment on CP185, in the experiment with CP203 and in the experiment on CP215 was “inactive” throughout. The molecule was classed as inactive in the experiment with CP191, in the experiment with CP192, in the experiment with CP194, in the experiment on CP201 and in the experiment with CP211.

Turning to `CCCOC(=O)c1ccc(N)cc1`, the figures for the activity, negative = inhibition in experiment [1] (setting [6]) and in experiment [1] (setting [7]) were -0.392% (inactive) and 6.95% (inactive), respectively. The Potency result in the experiment with 3D7, with 7G8, in the experiment with AA1029, in the experiment with AS120, in the experiment on ATS189 and in the experiment on ATS95 was “inactive” each time. The Potency entry with C2A, in the experiment on CP185, in the experiment with CP203 and with CP215 was “inactive” throughout. Also, the call in the experiment with CP191, in the experiment with CP192, with CP194, in the experiment with CP201 and in the experiment with CP211 was inactive.

In the case of `COc1ccc(NS(=O)(=O)c2ccc(N)cc2)nn1`, the activity, negative = inhibition in [1] (at 12.8 µM (top of the series), parasite line A) was 2.8% (inactive); in experiment [1] (at 12.8 µM (top of the series), parasite line B) it was 13.5% (inactive). Besides, the Potency result with 3D7, in the experiment on 7G8, in the experiment on AA1029, with AS120, with ATS189 and with ATS95 was “inactive” each time. Further, the Potency result in the experiment on C2A, with CP185, with CP203 and with CP215 was “inactive” in each case. The molecule was classed as inactive in the experiment on CP191, in the experiment on CP192, in the experiment on CP194, with CP201 and with CP211.

Regarding `O=C(/C=C/c1ccc(O)c(O)c1)O[C@@H]1C[C@@](OC(=O)/C=C/c2ccc(O)c(O)c2)(C(=O)O)C[C@@H](O)[C@@H]1O`, the molecule was classed as inactive in experiment [3], in experiment [4] and in [5].

On to `CC(C)=CCC[C@@](C)(O)[C@H]1CC=C(C)CC1`, for which the result in experiment [4] and in [5] was inactive.

For the molecule `Cc1c(NC(C)C)c(=O)n(-c2ccccc2)n1C`, the activity, negative = inhibition in experiment [1] (setting [6]) was 8.37% (inactive); in [1] (setting [7]) it was 23.5% (inactive). Further, the Potency entry in the experiment on 3D7, in the experiment with 7G8, with AA1029, in the experiment on AS120, in the experiment on ATS189 and in the experiment with ATS95 was “inactive” throughout. Further, the Potency result in the experiment with C2A, in the experiment on CP185, with CP203 and in the experiment on CP215 was “inactive” in each case. Moreover, the molecule was called inactive in the experiment on CP191, with CP192, with CP194, in the experiment with CP201 and in the experiment with CP211.

Values taken from PubChem BioAssay (NCATS).
